# Laboratory results from PubChem BioAssay AID1531 (NMMLSC, 2009).
# The campaign covered roughly 290,000 compounds. About 3,300 (1.1%) were called active. The entries come from a sample that favours actives as a whole. A number with no mark means an inactive call. Cut-off read from the data, not from the text of the source: active = binding response below about 67% or above about 130%; inconclusive = no clear call, values can overlap the other calls; inactive = in between.
# Molecular target: Mitogen-activated protein kinase kinase kinase 2 (Homo sapiens) (UniProt Q9Y2U5)
# Assay: wildtype MEKK2 PB1-MEK5 interaction, increase or decrease – biochemical, multiplex bead flow cytometry, Alexa488-MEK5, primary screen (AID 1531)
# Conditions: Alexa488-MEK5 binding to MEKK2 WT, at 10 µM, actives lie on both sides
row,SMILES,binding response (% of control)
1,Cc1nc2nc[nH]n2c(=O)c1C/C=C/c1ccccc1,83%
2,O=C(NC1CC1)C1=C[C@H](c2coc3ccccc3c2=O)C[C@H](OCCCCO)O1,108%
3,COC(C/C=C/C(=O)[C@@H](C)OCc1ccccc1)OC,99%
4,CCCCN1C(N)=NC[C@@H]1Cc1ccccc1,100%
5,CCn1cc(CN2CCC(C(=O)Nc3cccc(-c4cccc(Cl)c4)c3)CC2)c(C)n1,166% (active)
6,O=C(/C=C/c1ccccc1Cl)Nc1ccc(S(=O)(=O)Nc2ncccn2)cc1,92%
7,Cc1ccc2c(C)c(C(=O)N3CCN(c4ccncc4)CC3)oc2c1C,159% (active)
8,CCN1CCN(CCNC(=O)c2ccc(/C=C3/Sc4ccccc4N(Cc4cccc(C)c4)C3=O)cc2)CC1,220% (active)
9,CN(C)c1nc(Nc2ccc(Cl)c(Cl)c2)nc(N(C)C)n1,98%
10,COc1cc2c(cc1OC)C(c1ccncc1)CC(=O)N2 (stereo not drawn),117%
11,Cn1ccnc1-c1nnn(-c2ccc(F)cc2)n1,97%
12,Cc1ccc(C2CC(c3cccc(NS(C)(=O)=O)c3)=NN2S(C)(=O)=O)cc1 (stereo not drawn),20% (active)
13,CCN(CC)CCN1C(=O)C2C(C(=O)Nc3ccc(Br)cc3)C3C=CC2(O3)C1C(=O)NC1CCCCC1 (stereo not drawn),106%
14,C#CCNC(=O)[C@H](Cc1ccc(C(=O)c2ccccc2)cc1)NC(=O)OC(C)(C)C,101%
15,Cc1ccc(NS(=O)(=O)c2cc3c(cc2C)NC(=O)CO3)cc1,98%
16,COc1ccc(CNC(=O)[C@@H]2CC=C[C@@H]3CCN(C4CC4)C(=O)[C@@H]32)cc1,98%
17,Cc1ccc(C)c(NS(=O)(=O)c2c(C)[nH]c(C)c2C(=O)N2CCCCC2)c1,103%
18,NC(=O)c1oc2ccccc2c1NC(=O)CS(=O)(=O)c1ccccc1,106%
19,CCOc1ccc(N(CC(=O)NCCOc2ccccc2OC)S(=O)(=O)c2ccccc2)cc1,104%
20,CC1(C)Cc2c(sc(NC(=O)C(=O)N3CCOCC3)c2C#N)CO1,95%
21,O=C(OCC1O[C@@H](OC(=O)c2cc(O)c(O)c(O)c2)[C@@H](OC(=O)c2cc(O)c(O)c(O)c2)[C@@H](OC(=O)c2cc(O)c(O)c(O)c2)[C@@H]1OC(=O)c1cc(O)c(O)c(O)c1)c1cc(O)c(O)c(O)c1 (stereo partly drawn),62% [inhibitor] (active)
22,CCn1cc(CN2CCC(C(=O)Nc3cccc(-c4cccc(Cl)c4)c3)CC2)cn1,160% (active)

row,SMILES,binding response (% of control)
1,CC1CN(C(=O)CCC(=O)NCc2cccnc2)c2ccccc2O1 (stereo not drawn),103%
2,CCc1cccc(C)c1NS(=O)(=O)c1c(C)nc2sccn2c1=O,101%
3,O=C(NCc1ccncc1)NC12CC3CC(CC(C3)C1)C2,87%
4,CCCCN(CCCC)CCNC(=O)CN1C(=O)COc2ccc(S(=O)(=O)N3CCOCC3)cc21,103%
5,CCCCOC(=O)Cn1c(=O)n(CC(=O)OCCCC)c2cc(C)ccc21,97%
6,CCOC(=O)CCc1c(C)c(C#N)c2[nH]c3ccccc3n2c1=O,106%
7,CC(C)(C)Oc1ccccc1Nc1nc(NCCO)nc(N2CCCC2)n1,103%
8,CC(C)c1ccc2oc(=O)cc(CN3CCN(Cc4ccccc4)CC3)c2c1,115%
9,C=CCOc1cccc(C2C(C(=O)c3ccc(C)o3)=C(O)C(=O)N2CCCn2ccnc2)c1 (stereo not drawn),98%
10,COc1ccc(CCOC(=O)CNC(=O)c2ccc(Cl)cc2Cl)cc1,86%
11,CC(C)(c1ccccc1)c1ccc(OCCN2CCCC2)cc1,119%
12,Cc1ccc(S(=O)(=O)N(C)C)cc1NC(=O)/C=C/c1cccs1,107%
13,CC(=O)N1c2ccc(S(=O)(=O)N3CCC(C(=O)NCc4ccc(F)cc4)CC3)cc2CC1C (stereo not drawn),99%
14,CCN(CC(=O)NCC(=O)Nc1cccc(C)c1C)Cc1ccccc1,103%
15,O=C(Nc1cn(-c2ccccc2)nc1-c1ccccc1)c1ccccc1,96%
16,COc1ccc(CNc2nc3c(c(=O)[nH]c(=O)n3C)n2Cc2ccccc2)cc1,109%
17,N#C/C(=C\c1cccnc1)C(=O)Nc1ccc(SC(F)F)cc1,107%
18,Cc1cccc(C(=O)OC(C)CN2CCN(C)CC2)c1 (stereo not drawn),97%
19,CN1CCN(c2ccc(S(=O)(=O)N3CCCCC3)cc2NC(=O)Cc2ccccc2F)CC1,106%
20,O=C(NCc1nnc(SCC(=O)N2CCCCCC2)o1)c1ccc(F)cc1,102%
21,CCOc1ccccc1-c1cc(C(=O)N/N=C(\C)c2cccnc2)c2ccccc2n1,92%
22,COc1ccc(N=C2SC(C(=O)Nc3ccc(F)cc3)CC(=O)N2C)cc1 (stereo not drawn),97%

row,SMILES,binding response (% of control)
1,CCCn1c(C)cc(/C=C(\C#N)C(=O)OCC(=O)Nc2cc(OC)c(OC)c(OC)c2)c1C,106%
2,Cc1snc(SCc2c(F)cccc2Cl)c1C#N,108%
3,Cc1ccc(S(=O)(=O)N2CCN(C(=O)CSc3cc(C)ccc3C)CC2)c(C)c1,104%
4,Cc1cc(C)cc(C(=O)NCCN2CCOCC2)c1,109%
5,COc1cc(OC)c2ccc(=O)oc2c1C(CCN1CCN(c2ccccc2)CC1)c1ccc2c(c1)OCO2 (stereo not drawn),110%
6,COc1cccc(NC(=O)N2C3CCCC2CC(NC(C)=O)C3)c1 (stereo not drawn),109%
7,O=C(NCCNc1ccccc1[N+](=O)[O-])c1ccccc1F,105%
8,COc1cc2c(cc1OC)C(c1ccc(C)o1)CC(=O)N2 (stereo not drawn),98%
9,c1csc(-c2nc(-c3ccncc3)no2)c1,94%
10,CCc1nn(CC(=O)N2CCN(CC)CC2)c(=O)c2cccn12,95%
11,CCOc1ccc(NC(=O)NNC(=O)c2ccc(Cl)cc2Cl)cc1,96%
12,Cc1ccc(OCC(O)CN2CCN(CC(O)COc3ccc(C)cc3Cl)CC2)c(Cl)c1 (stereo not drawn),134% (active)
13,CS(=O)(=O)Nc1cccc(C2=NN(C(=O)c3cccc(F)c3)C(c3cccs3)C2)c1 (stereo not drawn),102%
14,COc1cccc2sc(N(CCCN(C)C)C(=O)C(c3ccccc3)c3ccccc3)nc12,178% (active)
15,Cc1ccc(-n2ncc3c2CC(C)(C)CC3NC(=O)Cc2c(C)noc2C)cc1 (stereo not drawn),100%
16,O=C1CCN(Cc2ccccc2)CCN1[C@H](CSc1ccccc1)c1ccccc1,90%
17,CCOC(=O)c1c(-c2cccc(C)c2)csc1NC(=O)c1c(-c2ccccc2)noc1C,84%
18,Cc1cccc(C)c1NC(=O)C1(C)c2cccc[n+]2CC(=O)N1Cc1cccs1 (stereo not drawn),-5% (active)
19,O=C(NCc1ccccc1Cl)C1CCN(c2ncnc3c2nc2n3CCCCC2)CC1,102%
20,O=C(NCCCN1CCN(c2ccc(F)cc2)CC1)Nc1ccc([N+](=O)[O-])cc1,140% (active)
21,CCn1c(CC(=O)Nc2ccccc2)nnc1SCC(=O)N1CCOCC1,96%
22,CN1C(=O)C2(OCCCO2)c2cc(Cl)ccc21,109%

row,SMILES,binding response (% of control)
1,Cn1c(C(=O)NCCCN2CCCCC2)cc2sccc21,138% (active)
2,Cc1cc2cc(CNC(=O)c3ccc(S(=O)(=O)N4CCOCC4)cc3)ccc2[nH]1,97%
3,Cc1ccc2c(c1)C1CN(C)CCC1N2S(=O)(=O)c1ccc(Oc2ccc([N+](=O)[O-])cc2)cc1 (stereo not drawn),201% (active)
4,CCOc1ccc(N(CC(=O)NCCc2ccc(F)cc2)S(=O)(=O)c2ccccc2)cc1,96%
5,CCC1=Nc2cc(C(=O)NCCN3CCCC3)ccc2Sc2ccc(C)cc21,155% (active)
6,O=C(CN(Cc1ccccc1)C(=O)CCC(=O)Nc1ccccn1)NCCc1ccccc1,107%
7,CCCc1nnc(SCC(=O)N2C(C)CCCC2C)n1CC (stereo not drawn),812% (active)
8,COCCN1C=C2C(=O)C(C)(OC(=O)C3CCCC3)C(=O)C=C2C=C1c1ccsc1 (stereo not drawn),164% (active)
9,COc1ccc(CNC(=O)C2CCN(S(=O)(=O)N3CCOCC3)CC2)cc1,100%
10,COc1cccc(CNCCc2c[nH]c3ccccc23)c1OCc1ccccc1F,159% (active)
11,COc1ccc(C2=NN(C(=O)c3ccccc3C(=O)O)C(c3ccccc3O)C2)cc1 (stereo not drawn),100%
12,CNC(C)C#Cc1ccc2sc3cc(OC)c(OC)cc3c(=O)c2c1 (stereo not drawn),136% (active)
13,COc1ccc(CNC(=O)c2nnn(CC(=O)Nc3cc(C)cc(C)c3)c2N)cc1,101%
14,O=C(CC1SCCNC1=O)Nc1ccc(Cl)cc1 (stereo not drawn),87%
15,COc1ccccc1NC(=S)N1CCN(C(c2ccccc2)c2ccccc2)CC1,98%
16,Cc1cc(NC(=O)COc2ccc(Cl)cc2Cl)n(CCC#N)n1,88%
17,CS(=O)(=O)Nc1cccc(C2=NN(S(=O)(=O)c3ccccc3)C(c3cccs3)C2)c1 (stereo not drawn),94%
18,Clc1ccc2nc(-c3ccccc3)nc(C(Cl)Cl)c2c1,90%
19,Fc1ccccc1/C=N/Nc1cc(N2CCCCC2)ncn1,108%
20,COc1ccc(CCn2c(NCCCN3CCOCC3)nc3c2c(=O)[nH]c(=O)n3C)cc1,103%
21,CCN(CC)CCn1cnc2c1c(=O)[nH]c(=O)n2Cc1ccccc1,104%
22,COc1ccc(Nc2ncnc3sc(C)cc23)cc1,105%
